FBW7 act – human FBW7 E3 ligase activation, primary screen. Q969H0. AlphaScreen FBW7–phospho-cyclin E peptide binding, activator screen. normalized activity (activation), % at 26.1 µM. 0.13% of 650,000 active. AID 1259310; in the data active = normalized activity above about 1.9%;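 also: purified mutant Fbw7 with reduced substrate affinity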
Target sequence (Q969H0 whole entry, looked up): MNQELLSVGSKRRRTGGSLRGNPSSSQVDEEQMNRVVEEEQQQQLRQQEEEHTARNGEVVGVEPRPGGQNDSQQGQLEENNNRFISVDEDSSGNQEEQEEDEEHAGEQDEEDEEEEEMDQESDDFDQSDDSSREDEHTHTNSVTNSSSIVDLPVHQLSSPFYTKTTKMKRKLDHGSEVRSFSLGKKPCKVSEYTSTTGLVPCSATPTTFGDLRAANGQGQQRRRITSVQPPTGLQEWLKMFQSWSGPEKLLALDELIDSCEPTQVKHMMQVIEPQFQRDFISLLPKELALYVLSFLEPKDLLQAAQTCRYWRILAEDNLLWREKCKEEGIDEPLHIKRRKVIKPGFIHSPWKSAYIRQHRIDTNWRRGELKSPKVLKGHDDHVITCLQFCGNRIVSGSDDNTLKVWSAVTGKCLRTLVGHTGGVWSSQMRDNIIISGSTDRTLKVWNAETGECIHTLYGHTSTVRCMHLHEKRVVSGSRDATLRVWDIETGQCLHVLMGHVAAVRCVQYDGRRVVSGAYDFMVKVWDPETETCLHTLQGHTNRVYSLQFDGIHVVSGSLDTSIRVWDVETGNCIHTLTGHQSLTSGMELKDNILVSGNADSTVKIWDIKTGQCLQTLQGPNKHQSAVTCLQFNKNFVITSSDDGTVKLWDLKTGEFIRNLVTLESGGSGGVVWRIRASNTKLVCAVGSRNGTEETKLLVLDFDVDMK
MITF inh – human MITF inhibition, primary screen; O75030; AlphaScreen MITF homodimerization, bead proximity signal; inhibition, % at 2.6 µM; 0.91% of 650,000 active; in the data active = inhibition above about 50%;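 also: 0% = vehicle wells with protein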
TEAD-YAP block – TEAD-YAP interaction inhibition | HEK-TIYL cells, TEAD-Gal4/YAP UAS-luciferase luminescence | inhibition, % at 9.12 µM | 1.4% of 640,000 active | AID 1259422; in the data active = inhibition above about 32%;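 also: 0% = median of test compound wells and 100% = reference inhibitor wells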
GPR151 activ – activators of human GPR151 | Q8TDV0 | PathHunter beta-arrestin GPR151 cells, luminescence | activation, % at 11.2 µM | 1% of 650,000 active | AID 1508602; in the data active = activation above about 4.9%;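 also: 0% = median of compound wells and 100% = cells with positive control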
Numbers without * were called inactive. The list is not random: actives were taken first. Their share in the collection is about 3.5%.

SMILES | FBW7 act | MITF inh | TEAD-YAP block | GPR151 activ
O=[N+]([O-])c1cc([N+](=O)[O-])c2cccnc2c1Oc1ccccc1O | -1 | 68* | -27 | -1
O=C(c1ccccc1[N+](=O)[O-])N1CCN(Cc2ccc3c(c2)OCO3)CC1 | 0 | -7 | 1 | 0
OCCNc1nc(Nc2ccccc2)nc2c1ncn2-c1ccccc1 | 0 | 7 | 50* | -1
CCOc1ccc2nc(N3CCN(S(=O)(=O)c4ccccc4)CC3)sc2c1 | 0 | 2 | 13 | 0
CN(C)c1cccc2c1C(=O)c1ccccc1C2=O | -1 | 55* | 2 | 2
Cc1ccc(C(=O)c2c(C)[n+](-c3ccccc3)c3scc(C)n23)cc1 | 0 | 12 | 34* | 2
CCOC(=O)C(C#N)C1(O)C(=O)c2ccccc2C1=O (centres undefined) | 1 | 57* | 9 | -1
O=C(O)CCc1ccc(-c2cnc3ccc(NC4CCOCC4)nn23)cc1 | 0 | 16 | -10 | 0
CCN1/C(=C/c2cc[n+](C)cc2)C=Cc2cc(OC)ccc21 | 0 | 5 | 8 | 0
CC1CCc2sc(NC(=O)C3CC3)c(C#N)c2C1 (centres undefined) | 0 | -5 | -37 | 2
O=C1NC(=S)N(c2ccc(Cl)cc2)C(=O)/C1=C\c1ccoc1 | 0 | 34 | 10 | -2
COc1cccc(N2C(=O)C3C(C2=O)C2(C)C=CC3(C)O2)c1 (centres undefined) | 0 | 5 | -6 | -1
CCOC(=O)C1CCCN(S(=O)(=O)c2cnc[nH]2)C1 (centres undefined) | 0 | 10 | 3 | 1
COC(=O)c1ccccc1NC(=O)c1ccccc1OC | 0 | 6 | 3 | 1
CCOc1ccc(S(=O)(=O)Nc2cc3c4c(oc3c3ccccc23)CCCC4)cc1 | 0 | -9 | 49* | -1
O=C(COc1ccc(Cl)cc1Cl)Nc1ccc(O)cc1 | 0 | -3 | 32* | 1
CC1=NN(c2ccc(Cl)c(C(=O)O)c2)C(=O)/C1=C/c1ccc[nH]1 | 0 | 20 | -6 | 0
NC(C(=O)O)C(O)c1ccccc1 (centres undefined) | 0 | 6 | 9 | -1
Cc1ccc(C(=O)N2CCN(c3ccc([N+](=O)[O-])cc3)CC2)c(Cl)c1 | 0 | -4 | 35* | -1
COc1ccc(-c2cncc3ccc(C(=O)NCc4cnc(C)cn4)nc23)cc1 | 0 | 3 | 70* | 0
CCN1\C(=C/C=C(C)/C=C/c2sc3ccccc3[n+]2CC)Sc2ccccc21 | 11* | -24 | 66* | 2
Cc1ccn(S(=O)(=O)c2ccc(C)c(N3CCCC3=O)c2C)n1 | 2.0* | 11 | 8 | 1
Nc1cccc(-c2nc(NCCO)c3ncn(-c4ccsc4)c3n2)c1 | 0 | 10 | 63* | -2
O=C(NC1CC1)c1ccc(-c2nc(NCc3ccccc3)c3ncn(-c4ccsc4)c3n2)cc1 | 0 | 3 | 2 | 1
COC(=O)[C@@H](NC(=O)c1cc(COc2c(F)cccc2F)on1)c1ccccc1 | 0 | 13 | -1 | 1
SMILES | FBW7 act | MITF inh | TEAD-YAP block | GPR151 activ
CCc1c(C(=O)N/N=C/c2ccc(O)cc2O)nnn1-c1nonc1N | 0 | 0 | 76* | -2
CN1C/C(=C\c2ccncc2)C(=O)/C(=C/c2ccncc2)C1 | 0 | 8 | 95* | 0
Cc1nc(C)n(-c2ccc(Nc3ncc(F)c(-c4cc(F)cc(N5CCOCC5)c4)n3)cc2)n1 | 0 | -5 | -2 | 2
Cc1ccccc1N1C(=O)c2ccc(Oc3ccc([N+](=O)[O-])cc3)cc2C1=O | 0 | 10 | 4 | 0
CCCCOc1cccc(OCCNCCN2CCOCC2)c1 | 0 | 35 | -4 | -1
O=C(NCc1nc(NCCCc2ccccc2)c2ccccc2n1)c1ccsc1 | 0 | -9 | 34* | 0
O=C(O)c1ccccc1NS(=O)(=O)c1cccc(Nc2ncnc3sccc23)c1 | 0 | -2 | -6 | 0
O=C(NCc1ccc2c(c1)OCO2)c1c(O)c2cccc3c2n(c1=O)CC3 | 0 | 3 | 1 | 1
O=C(CSc1nnnn1C1CC2CCC1C2)Nc1ccnc2ccccc12 (centres undefined) | 0 | 16 | 61* | 0
O=C(Nc1ccc(F)cc1)Nc1cnc2ccccc2c1 | 0 | 4 | -32 | -1
Oc1ccc(-c2csc(Nc3ccc(Cl)cc3)n2)cc1O | 0 | -1 | -75 | -1
Fc1cccc(F)c1Nc1ccc(Br)cn1 | 0 | 11 | 0 | -1
COc1ccc(OC)c(C2NC(=O)c3[nH]nc(-c4ccc(C)cc4)c32)c1 (centres undefined) | 0 | 8 | 62* | 2
C/C(=N\NC(=O)c1n[nH]c2c1CCC2)C1CC1 | 0 | 8 | 52* | 1
O=[N+]([O-])c1cccc(-c2nnc(-c3cccc(S(=O)(=O)N4CCOCC4)c3)o2)c1 | 0 | 2 | -4 | -1
O=C1NC(=O)N(c2ccccc2)C(=O)/C1=C\c1ccc(I)o1 | 0 | 74* | -3 | 1
Nc1cccc(-c2cc(NCc3cccc(C(F)(F)F)c3)nc(N)n2)c1 | 0 | -11 | 44* | 1
COc1ccc(Cc2cnc(NC(=O)c3ccc(C)cc3)s2)cc1 | 0 | -6 | 50* | 1
Nc1nc(Nc2cnccn2)nc2c1ncn2C1CCCCC1 | 0 | 8 | 4 | 3
Clc1cccc(Nc2nc3nonc3nc2N2CCOCC2)c1 | 0 | 3 | 57* | 1
COC(=O)c1c(C)[nH]c(-c2csc(N)n2)c1C | 0 | 13 | 51* | 0
Clc1cccc(Nc2nc3nonc3nc2N2CCCCC2)c1 | 0 | 6 | 43* | 0
CC(=O)Nc1ccc(C2C3=C(CC(C)(C)CC3=O)Nc3[nH]n(-c4ccccc4)c(=O)c32)cc1 (centres undefined) | 0 | -6 | 3 | 1
CC1=C/C(=N\Nc2nc3ccccc3[nH]2)CC1 | 0 | 2 | 32* | -9
O=c1cc(-c2ccc(O)c(O)c2)oc2cc(O)c(C3OC(CO)C(O)C(O)C3O)c(O)c12 (centres undefined) | 0 | 74* | 3 | -1
SMILES | FBW7 act | MITF inh | TEAD-YAP block | GPR151 activ
CCCSc1nnc(-c2ccc(OC)cc2)o1 | 1 | 9 | 45* | -3
CN1CCN(c2ncn(-c3ccc(Nc4ncc(F)c(-c5cccc(N6CCOCC6)c5)n4)cc3)n2)CC1 | 0 | 17 | 62* | 1
CCc1c(-c2ccccc2)n(CCO)c2nc3c(c(=O)n(C)c(=O)n3C)n12 | 0 | 18 | 64* | 2
CCOc1ccc2ccc(OCC)c(/C=C3/NC(=S)NC3=O)c2c1 | 0 | -3 | 57* | -1
CCN(CC)c1ccc(/C=N/NC(=O)c2cccnc2)c(O)c1 | 0 | 28 | 70* | -1
COC(=O)c1cccc2c1NC(C(=O)O)C1CC=CC21 (centres undefined) | 0 | 76* | 6 | 0
O=C1C(NC2CCCC2)=C(N2CCOCC2)C(=O)c2ccccc21 | 0 | 27 | 79* | -3
CCOc1ccc(NC(=O)c2ccc(F)c(S(=O)(=O)N3CCCc4ccccc43)c2)cc1 | 1 | 15 | 43* | 0
COc1ccccc1NC(=O)Cn1cnc2sc(C(=O)Nc3ccc(C(F)(F)F)cc3)c(C)c2c1=O | 2.2* | 6 | -6 | 0
Cc1ccc(-n2nc3c(c2NC(=O)c2cc([N+](=O)[O-])ccc2Cl)CSC3)c(C)c1 | 0 | 16 | 71* | 1
COc1ccc(C(=O)Cc2cc(OC)c(OC)cc2Br)cc1 | 0 | -10 | 4 | 0
O=c1oc2ccc3ccccc3c2cc1-c1cn2c(n1)sc1cc(Cl)ccc12 | 0 | 1 | 6 | 1
CC(=O)Nc1sc(Cc2ccc3c(c2)OCO3)c(C)c1C(N)=O | 0 | 2 | -2 | -1

Screening data deposited in PubChem BioAssay by The Scripps Research Institute Molecular Screening Center.
